The text below walks through data of PubChem BioAssay (NCI).

Among the test systems are NCI-H23 lung; NCI-H226 lung; NCI-H322M lung; HOP-62 NSCLC; NCI-H460 lung; HOP-92 NSCLC; NCI-H522 lung; A549/ATCC NSCLC; 786-0 renal; COLO 205 colon.
Assay in all cases: NCI-60 one-dose screen, 48 h (100 = growth as untreated, 0 = no growth, -100 = all killed)
Holding throughout (settings): 10 µM unless noted

The panel holds about 83,000 compounds, 20% with a hit somewhere; the sample as a whole holds those more often.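 Method: cells in 96-well plates; compound added at one concentration; 48 h incubation; percent growth measured; values under 10 scored active.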 A number with no mark means an inactive call. The source made the active and inactive calls.

Regarding `C#CCNC(=O)CC[C@]1(C)[C@H]2CC[C@@H]3[C@@H]([C@@](C)(O)CCC=C(C)C)CC[C@@]3(C)[C@]2(C)CC[C@H]1C(=C)C`, the growth in the assay on NCI-H23 lung was 16.3% [100 µM]; in the assay with NCI-H226 lung, 51.5% [100 µM]; in the assay with NCI-H322M lung, 75.7% [100 µM]; in the assay with HOP-62 NSCLC it was 51.5% [100 µM]; in the assay with NCI-H460 lung, 33.7% [100 µM]; in the assay on HOP-92 NSCLC, -25.5% [100 µM] (active). The growth in the assay with NCI-H522 lung was -73.1% [100 µM] (active); in the assay on A549/ATCC NSCLC, 37.7% [100 µM]; with 786-0 renal, -67.9% [100 µM] (active); in the assay with COLO 205 colon it was 42.7% [100 µM].

For `CC/C=C(\C)C(CCC)(CN=O)C(=O)OCC` (stereo not given), the growth in the assay with NCI-H23 lung is 99.7%; in the assay with NCI-H226 lung, 109%; in the assay on NCI-H322M lung, 107%; with HOP-62 NSCLC it was 93%; in the assay on NCI-H460 lung, 114%; in the assay on HOP-92 NSCLC, 102%. The growth is 92.8% in the assay on NCI-H522 lung, 85.8% in the assay on A549/ATCC NSCLC, 104% in the assay with 786-0 renal and 104% with COLO 205 colon.

As to `CC(C)[N+](C)(C)CC(O)COc1cccc2ccccc12` (stereo not given), the growth with NCI-H23 lung was 95.5%; in the assay on NCI-H226 lung, 107%; in the assay on NCI-H322M lung it was 112%; in the assay with HOP-62 NSCLC it was 106%; in the assay with NCI-H460 lung, 109%; in the assay on HOP-92 NSCLC, 81.4%. Further, the growth in the assay on NCI-H522 lung was 114%; in the assay on A549/ATCC NSCLC, 101%; in the assay on 786-0 renal, 121%; with COLO 205 colon, 104%.

For the compound `COc1cc2c(cc1OC(C)=O)C(=O)CCCC2`, the growth with NCI-H23 lung is 93.6%; in the assay with NCI-H226 lung it was 98.1%; in the assay on NCI-H322M lung, 89.9%; in the assay on HOP-62 NSCLC it was 75.4%; in the assay with NCI-H460 lung, 105%; in the assay with HOP-92 NSCLC, 79%. Besides, the growth with NCI-H522 lung was 78%; in the assay with A549/ATCC NSCLC it was 85.8%; in the assay on 786-0 renal it was 86.9%; in the assay with COLO 205 colon it was 135%.

`Fc1cc2[nH]ncc2c2c3c(c(-c4cn[nH]c4C(F)(F)F)nc12)C1CCC3C1` (stereo not given): the growth is -4.72% (active) in the assay with NCI-H23 lung; 4.86% (active) in the assay on NCI-H226 lung; 0.591% (active) in the assay with NCI-H322M lung; -19.4% (active) with HOP-62 NSCLC; 1.8% (active) in the assay on NCI-H460 lung; 17.1% with HOP-92 NSCLC. In addition, the growth in the assay on NCI-H522 lung was -2.89% (active); in the assay on A549/ATCC NSCLC, -6.2% (active); with 786-0 renal, 2.72% (active); in the assay with COLO 205 colon it was -74.7% (active).

In the case of `Cc1ccccc1-n1nnc(C(=O)Nc2nc3ccc(F)cc3s2)c1C`, the growth with NCI-H23 lung is 55.7%; with NCI-H226 lung, 48.4%; in the assay on NCI-H322M lung, 71.2%; in the assay on HOP-62 NSCLC, 86%; in the assay with NCI-H460 lung, 65.7%; in the assay on HOP-92 NSCLC, 55.7%. In addition, the growth in the assay on NCI-H522 lung is 66.4%; with A549/ATCC NSCLC, 64.5%; in the assay on 786-0 renal, 76.2%; with COLO 205 colon, 80.5%.

Consider `CCCCC(CCCCCC(CCCC)C1NC(C)Cc2cc(OC)c(OC)cc21)C1NC(C)Cc2cc(OC)c(OC)cc21` (stereo not given), for which the growth with NCI-H23 lung is -81.4% (active); with NCI-H226 lung it was -77.8% (active); in the assay with NCI-H322M lung, -39.4% (active); in the assay with HOP-62 NSCLC it was -97.2% (active); in the assay on NCI-H460 lung, -73.8% (active); with HOP-92 NSCLC it was -57.8% (active). Besides, the growth in the assay with NCI-H522 lung was -87.7% (active); with A549/ATCC NSCLC it was -80.9% (active); in the assay on 786-0 renal it was -98.4% (active); in the assay with COLO 205 colon it was -96.9% (active).

Regarding `N#C/C(C(=O)c1ccccc1)=C1/C(=O)Nc2ccccc21`, the growth is 102% in the assay on NCI-H23 lung; 104% in the assay with NCI-H226 lung; 100% in the assay with NCI-H322M lung; 86.3% in the assay on HOP-62 NSCLC; 106% with NCI-H460 lung; 105% in the assay on HOP-92 NSCLC. Moreover, the growth was 97.6% in the assay on NCI-H522 lung, 106% in the assay with A549/ATCC NSCLC, 6.59% (active) with 786-0 renal and 105% in the assay with COLO 205 colon.

With `COc1ccc(C(=O)CSc2nnc(-c3cc(-c4ccccc4)nc4ccccc34)o2)cc1`, the growth with NCI-H23 lung was 109%; in the assay with NCI-H226 lung it was 106%; in the assay on NCI-H322M lung, 99.7%; in the assay on HOP-62 NSCLC, 97.5%; with NCI-H460 lung it was 106%; in the assay on HOP-92 NSCLC it was 113%. Further, the growth was 102% in the assay with NCI-H522 lung, 98% in the assay on A549/ATCC NSCLC, 106% in the assay with 786-0 renal and 122% with COLO 205 colon.

In the case of `NNC(=O)c1ccc(C(=O)NN)cc1`, the growth with NCI-H23 lung was 101%; in the assay on NCI-H226 lung, 97.6%; in the assay on NCI-H322M lung, 102%; in the assay on HOP-62 NSCLC, 115%; with NCI-H460 lung, 104%; with HOP-92 NSCLC, 104%. For the same compound, the growth is 101% in the assay on NCI-H522 lung, 100% with A549/ATCC NSCLC, 114% in the assay with 786-0 renal and 138% with COLO 205 colon.

For `CCc1ccc(C2=C/C(=C/c3ccccc3)C(=O)N2CCc2ccc(S(N)(=O)=O)cc2)cc1`, the growth in the assay with NCI-H23 lung is 101%; with NCI-H226 lung, 99.2%; in the assay with NCI-H322M lung it was 94.5%; in the assay with HOP-62 NSCLC, 96.9%; in the assay with NCI-H460 lung it was 100%; with HOP-92 NSCLC, 99.2%. Further, the growth in the assay on NCI-H522 lung was 100%; in the assay on A549/ATCC NSCLC, 108%; in the assay with 786-0 renal it was 98.6%; in the assay with COLO 205 colon, 120%.

With `N#C/C(C(=O)c1ccccc1)=C1/C(=O)Nc2ccc(Br)cc21`, the growth was 94.4% in the assay on NCI-H23 lung; 96.6% in the assay on NCI-H226 lung; 101% in the assay on NCI-H322M lung; 84.1% in the assay on HOP-62 NSCLC; 105% in the assay with NCI-H460 lung; 109% in the assay on HOP-92 NSCLC. The growth is 99.1% in the assay with NCI-H522 lung, 104% with A549/ATCC NSCLC, 101% in the assay on 786-0 renal and 113% in the assay with COLO 205 colon.

On to `C1=C[C@H]2O[C@@H]1c1ccc3[nH]ccc3c12`, for which the growth with NCI-H23 lung was 96%; with NCI-H226 lung, 101%; in the assay on NCI-H322M lung, 110%; in the assay on HOP-62 NSCLC, 96.6%; in the assay on NCI-H460 lung, 102%; with HOP-92 NSCLC, 120%. In addition, the growth with NCI-H522 lung is 41.7%; in the assay with A549/ATCC NSCLC it was 89.4%; in the assay on 786-0 renal, 106%; with COLO 205 colon, 110%.
